Screening data as filed in PubChem.
Compounds with a hit are over-represented: about 3.1% of the library has one in this group of screens.
SSB-PriA inh – inhibitors of Klebsiella pneumoniae PriA binding to SSB C-terminal tail, primary screen, biochemical, AlphaScreen | PriA–SSB C-terminal tail interaction (Klebsiella pneumoniae) | AlphaScreen SSBct-PriA binding, biotinylated peptide | inhibition, % at 33 µM | 430,000 compounds, 0.6% hits | AID 1272365, 2023; in the data active means inhibition mostly above about 37%, no sharp cut-off; inactive means mostly below about 20%
BoNT-A LC inh2 – BoNT/A light chain protease inhibitors, primary screen, biochemical, flow cytometry, MLPCN library. inhibition, % at 10 µM. multiplex microsphere protease substrate cleavage. AID 588499, 2011. 360,000 compounds, 0.17% hits
Anthrax LF inh2 – Bacillus anthracis LF protease inhibitors, primary screen, biochemical, multiplex microsphere, MLPCN library | Lethal factor (Bacillus anthracis), P15917 | multiplex microsphere protease cleavage assay | inhibition, % at 10 µM | 360,000 compounds, 0.12% hits | AID 588501, 2011
Autofluor counter – flagged as autofluorescent in microsphere protease counterscreen. compound autofluorescence counterscreen, microsphere flow cytometry; active compounds read high. fluorescence intensity (concentration not given with the values). 360,000 compounds, 3.1% hits. AID 624483; in the data active means fluorescence intensity above about 16000; inconclusive means no clear call, values can overlap the other calls
BoNT-F LC inh – BoNT/F light chain protease inhibitors, primary screen, biochemical, flow cytometry, MLPCN library. inhibition, % at 10 µM. 360,000 compounds, 0.22% hits. Multiplex microsphere protease cleavage assay. Botulinum neurotoxin type F light chain protease (Clostridium botulinum); in the data active means inhibition above about 35%, passing the limit was not always enough; inconclusive means no clear call, values can overlap the other calls
A number is an active result; n = inactive; u = inconclusive; x = not tested or not shown. Unless noted, no stated cut-off is given here; in the data, active means inhibition above about 30%; inconclusive means no clear call, values can overlap the other calls; inactive means below that.

SMILES	SSB-PriA inh	BoNT-A LC inh2	Anthrax LF inh2	Autofluor counter	BoNT-F LC inh
Cc1cc(C)nc(N2CCCC(C(=O)NC(C)CCc3ccco3)C2)n1 (configuration not stated)	n	u	n	23504	n
COC(=O)/C=c1/sc2n(c1=O)CCN=2	x	n	n	n	n
CC(=NNc1cc(Cl)nc(C)n1)c1ccc(C)cc1	n	x	x	x	x
CC(C)(C)NC(=O)NC(=O)CN1CCN(S(=O)(=O)c2ccccc2)CC1	n	n	n	16805	n
CN(C)Cc1c(C(=O)N/N=C/c2ccncc2)nnn1-c1nonc1N	x	n	n	n	42
CN1CCc2nc(SCC(=O)Nc3ccc(Cl)cc3)c(C#N)cc2C1	n	n	n	n	n
O=C(CCSCCc1ccccn1)Nc1ccc(Br)cc1F	n	n	n	n	n
Cc1ccc2nc(-c3ccccc3)cc(C(=O)N3CCc4ccccc4C3)c2c1	n	u	n	23070	n
CCCN1CCCc2cc(CCNC(=O)C(=O)Nc3ccc4c(c3)OCCO4)ccc21	n	x	x	x	x
O=[N+]([O-])c1cccc(/C=C/c2ccc3cccc(O)c3n2)c1	n	n	n	n	u
COc1ccccc1/C=C/c1nn2c(-c3cccnc3)nnc2s1	n	x	x	x	x
O=C(Cn1cnc2c(sc3ccccc32)c1=O)Nc1ccc(F)c(Cl)c1	n	x	x	x	x
O=C(NCCc1c[nH]c2ccccc12)c1ccc(-n2cnnn2)cc1	n	n	n	n	n
O=C(/C=C/c1cccc(Cl)c1)NCCc1ccccc1	n	n	n	n	n
CCOc1ccc(NC(=S)NCc2ccc3[nH]c(C)cc3c2)cc1	n	n	n	n	n
COc1ccccc1NC(=O)c1ccc(NC(=O)CN2CCCC2)cc1	46.7	n	n	n	n
S=C(Nc1ccc2c(c1)OCO2)NC1CCN(Cc2ccccc2)CC1	n	n	n	20636	n
COc1ccc(NC(=O)CN2C(=O)C(C)Oc3ccccc32)cc1 (configuration not stated)	n	n	n	23500	n
C=CCn1c(SCCC(=O)Nc2ccc(C)cc2)nc2sc3c(c2c1=O)CCCC3	n	x	x	x	x
Cc1nn(-c2ccccc2)c(C)c1/C=N/N1CCN(c2ccccc2)CC1	x	n	n	20444	n
CNc1ccc(Br)cc(C(=O)/C=C/c2ccc(OC)cc2)c1=O	n	n	n	n	n
COc1ccc2[nH]c3c(=O)n(CCCCC(=O)NCCN4CCCC4)c(=S)[nH]c3c2c1	n	n	n	17189	n
COc1ccc(C(=O)CSc2nnc(CN3CCCCC3)n2-c2ccc(F)cc2)cc1OC	n	n	n	n	n
COCCCNC(=O)CCc1nc2cccnc2n1Cc1ccccc1	n	n	n	23819	n
COc1ccc(C(=O)Nc2nc(-c3ccccn3)cs2)cc1OC	113.5	x	x	x	x
SMILES	SSB-PriA inh	BoNT-A LC inh2	Anthrax LF inh2	Autofluor counter	BoNT-F LC inh
Cc1ccc(Sc2ccc([N+](=O)[O-])cc2[N+](=O)[O-])nc1	n	n	n	n	n
CCN(CC)CCN1C(=O)c2oc3ccccc3c(=O)c2C1c1ccc(F)cc1 (configuration not stated)	n	n	n	21092	n
COc1ccc(-c2cc(N3CCC(C(=O)NCc4nc5ccccc5[nH]4)CC3)ncn2)cc1	n	x	x	x	x
COc1ccc(OCc2cccc(C(=O)Nc3cc(C)on3)c2)cc1	n	n	n	22339	n
Cc1cccc(NC(=O)c2cc(NC(=O)CCCC(=O)O)ccc2Cl)n1	n	n	n	23857	n
CCCN1CCCc2cc(CCNC(=O)C(=O)Nc3cc(C)ccc3OC)ccc21	n	x	x	x	x
CCS(=O)(=O)c1ccc(-c2nnc(NC(=O)c3cc(C)oc3C)o2)cc1	n	x	x	x	x
Cn1nc(C(F)(F)F)c(C(=O)Nc2ccc(C(F)(F)F)cc2)c1Cl	n	n	n	n	n
O=C(CSc1nccc(=O)[nH]1)Nc1ccc(Br)c(Cl)c1	n	n	n	n	n
CC(=O)c1c(C)cn(CC(O)CN2CCNCC2)c1C (configuration not stated)	n	x	x	x	x
O=S(=O)(c1ccc2ccccc2c1)N1CCN(C2CCN(Cc3ccccc3)CC2)CC1	n	n	n	23769	n
CCOC(=O)c1ccc(N2N=C(C)/C(=C/C=C/c3ccco3)C2=O)cc1	n	u	n	22790	n
Cc1ccc(O)c(C(=O)c2cnc3c(c2)CN(C)C(=O)N3)c1	n	n	n	21945	n
O=C(c1ccccc1)c1cc2ccc(O)cc2oc1=O	n	n	n	20651	n
